Bioassay records (PubChem BioAssay)
L3MBTL1 block: qHTS Assay for the Inhibitors of L3MBTL1; Lethal(3)malignant brain tumor-like protein 1 (Homo sapiens), Q9Y468; AlphaScreen L3MBTL1–H3K9me1 peptide binding; Potency, µM (titrated, usually from 57.1 µM), most hits filed as inhibitors; actives 0.66% (n = 230,000); note: nearly all actives have a fitted effect of over 60% in size
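AlphaScreen proximity signal between nickel-chelate acceptor and streptavidin donor beads (final 10 ug/mL) reports binding of 50 nM L3MBTL1 to 75 nM biotin-H3 K9me1 peptide; complex incubated with compounds 30 min at room temperature; cefsulodin titration as control.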
Sfp PPTase inh: qHTS Assay for Inhibitors of Bacillus subtilis Sfp phosphopantetheinyl transferase (PPTase); actives 3.5% (n = 310,000); 4'-phosphopantetheinyl transferase ffp (Bacillus subtilis), Q9F4F7; Biochemical Sfp PPTase activity, qHTS; Potency, µM, usual class: inhibitors;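 note: the enzyme is Sfp with the accession as filed and its product quenches rhodamine fluorescence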
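After 15 min at room temperature with compound, 15 nM Sfp received 5 uM rhodamine-CoA plus 12.5 uM BHQ-2-ybbR (50 mM Hepes pH 7.6, 10 mM MgCl2). Rate came from the fluorescence difference over 30 min, ex 525/em 598 nm.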
G9a block: qHTS Assay for Inhibitors of Histone Lysine Methyltransferase G9a; Histone-lysine N-methyltransferase EHMT2 (Homo sapiens), Q96KQ7; G9a H3K9 monomethylation, AlphaScreen, 2 h; Potency, µM (series often up to 102 µM), most hits filed as inhibitors; actives 8.8% (n = 350,000); note: nearly all actives have a fitted effect of over 75% in size
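Compounds were preincubated with 20 nM G9a for 15 min, after which biotinylated H3K9 peptide (500 nM) and SAM (20 uM) started a 2 h room-temperature reaction. Monomethylated product was quantified by antibody-based AlphaScreen chemiluminescence.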
BAZ2B block: qHTS Assay for Inhibitors of BAZ2B; Bromodomain adjacent to zinc finger domain protein 2B (Homo sapiens), Q9UIF8; AlphaScreen BAZ2B-H3K14Ac peptide displacement; Potency, µM (doses to about 114 µM), usual class: inhibitors; actives 4.4% (n = 360,000); note: nearly all actives have a fitted effect of over 60% in size
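Compounds, titrated to a top concentration of 110 uM, were incubated 30 min at room temperature with preformed BAZ2B/acetyl-K14 H3 peptide complex (50 nM each). Proximity signal was measured by AlphaScreen after 20 min with beads.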
JMJD2A Tudor inh: qHTS Assay for Inhibitors of JMJD2A-Tudor Domain; Lysine-specific demethylase 4A (Homo sapiens), O75164; AlphaScreen JMJD2A-Tudor / H3K4me3 peptide binding; Potency, µM (top dose mostly 114 µM), usual class: inhibitors; actives 4.4% (n = 390,000); AID 504339, 2011; note: nearly all actives have a fitted effect of over 50% in size
Target sequence (O75164 whole entry, looked up, the tested form may be a part): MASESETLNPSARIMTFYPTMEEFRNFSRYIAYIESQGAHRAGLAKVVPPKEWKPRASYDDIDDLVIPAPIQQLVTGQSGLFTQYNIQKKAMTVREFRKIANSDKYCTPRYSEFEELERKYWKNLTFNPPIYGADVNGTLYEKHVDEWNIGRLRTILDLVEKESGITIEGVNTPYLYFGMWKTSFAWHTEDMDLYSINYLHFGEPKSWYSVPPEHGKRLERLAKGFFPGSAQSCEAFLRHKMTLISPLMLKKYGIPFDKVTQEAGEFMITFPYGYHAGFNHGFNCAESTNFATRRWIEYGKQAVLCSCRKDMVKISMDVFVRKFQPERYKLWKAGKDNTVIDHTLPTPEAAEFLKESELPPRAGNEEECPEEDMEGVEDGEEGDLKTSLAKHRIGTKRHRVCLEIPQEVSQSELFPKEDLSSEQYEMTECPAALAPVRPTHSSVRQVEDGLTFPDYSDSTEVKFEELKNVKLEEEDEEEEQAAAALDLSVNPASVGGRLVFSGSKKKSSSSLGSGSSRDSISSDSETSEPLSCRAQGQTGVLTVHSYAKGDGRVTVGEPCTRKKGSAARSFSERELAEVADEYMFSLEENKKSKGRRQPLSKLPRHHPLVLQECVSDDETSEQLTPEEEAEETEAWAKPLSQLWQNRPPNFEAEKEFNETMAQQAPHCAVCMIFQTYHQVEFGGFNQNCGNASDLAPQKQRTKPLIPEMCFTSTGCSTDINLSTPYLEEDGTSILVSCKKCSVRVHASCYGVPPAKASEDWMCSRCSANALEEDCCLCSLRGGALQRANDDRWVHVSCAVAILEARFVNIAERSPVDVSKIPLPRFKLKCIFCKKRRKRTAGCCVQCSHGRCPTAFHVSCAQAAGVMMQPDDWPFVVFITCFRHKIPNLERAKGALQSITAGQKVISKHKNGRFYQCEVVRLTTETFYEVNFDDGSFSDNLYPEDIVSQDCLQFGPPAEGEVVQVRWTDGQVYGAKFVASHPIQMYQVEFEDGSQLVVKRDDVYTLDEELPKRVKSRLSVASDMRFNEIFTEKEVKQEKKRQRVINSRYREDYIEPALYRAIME
HP1b chromo inh: HTS for Inhibitors of HP1-beta Chromodomain Interactions with Methylated Histone Tails | Chromobox protein homolog 1 (Homo sapiens), P83916 | Potency, µM (series often up to 114 µM), usual class: inhibitors | AlphaScreen HP1-beta / biotin-H3K9me3 peptide binding | actives 0.56% (n = 390,000); note: nearly all actives have a fitted effect of over 70% in size
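Compound inhibition of the preformed complex between 50 nM HP1-beta and 50 nM biotinylated H3K9me3 peptide was read by AlphaScreen. Buffer was PBS pH 7.4 with 0.01% Tween-20. Incubations ran 30 min at room temperature, with 10 ug/mL donor/acceptor beads.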
Of the large screens only hits and unclear results are named; the others gave an inactive call; ! = not active in a repeat. A selection: hits, their analogues and other compounds. The true share with any hit is near 12%. Calls come from the whole dose curve; as a rule, active = well fitted curve in the direction sought with a large enough effect; inconclusive = small, poorly fitted or top-dose-only effect, or another doubt; inactive = no such curve, though single readings can be large; an effect the other way counts as inactive or inconclusive.

CC1S/C(=N/N=C2CCC(C(C)(C)C)CC2)NC1=O (centres undefined)	BAZ2B block 56µM
Cc1ccc(/C([O-])=C(/C(=S)NCc2ccco2)[n+]2ccccc2)cc1	Sfp PPTase inh inconclusive, G9a block 2.5µM (no result: L3MBTL1 block, JMJD2A Tudor inh, HP1b chromo inh)
CC(=O)CCC(=O)O	none (no result: L3MBTL1 block, BAZ2B block, JMJD2A Tudor inh, HP1b chromo inh)
CCOc1cccc2sc(N3CCN(C(=O)c4ccc5c(c4)CCCC5)CC3)nc12	G9a block inconclusive (no result: L3MBTL1 block, Sfp PPTase inh)
Cc1ccc(OCC(O)CN2CCN(c3ccccn3)CC2)c(C)c1 (centres undefined)	G9a block 50.1µM
CCc1nnc(NC(=O)CSCc2cc(=O)n3nc(C)sc3n2)s1	JMJD2A Tudor inh 18µM (no result: L3MBTL1 block)
COc1ccccc1OCc1nnc(-c2ccccc2)o1	none (no result: L3MBTL1 block, Sfp PPTase inh)
CCOc1ccc(CCNC(=O)COC(=O)/C=C/c2ccc(OC)c(OC)c2)cc1OCC	none (no result: L3MBTL1 block)
CCOC(=O)C1=C(C)N=c2s/c(=C/c3ccc(OCC(=O)O)cc3)c(=O)n2C1c1cc(OC)c(OC)c(OC)c1 (centres undefined)	none (no result: G9a block)
Cc1ccc(CN2CCN(/N=C/C=C/c3ccccc3[N+](=O)[O-])CC2)cc1	L3MBTL1 block inconclusive, Sfp PPTase inh inconclusive, G9a block 20µM, BAZ2B block 20µM, JMJD2A Tudor inh 14µM, HP1b chromo inh 18µM
CN1C(=O)c2ccccc2Sc2ccc(NC(=O)NCc3cccc(Cl)c3)cc21	none (no result: L3MBTL1 block, Sfp PPTase inh)
Cc1ccc(CNC(=O)c2ccc(Cn3c(SCc4ccccc4F)nc4cccnc43)cc2)cc1	none (no result: L3MBTL1 block, Sfp PPTase inh)
CCCCC(=O)Nc1cc([N+](=O)[O-])ccc1Cl	none
Cc1nn(C)c(C)c1S(=O)(=O)N(CC(=O)Nc1ccc(F)cc1F)c1ccc(C(C)C)cc1	none (no result: L3MBTL1 block, Sfp PPTase inh)
CC(=C\c1ccco1)/C=C(\C#N)C(=O)NCCc1c[nH]c2ccccc12	G9a block 13µM, BAZ2B block inconclusive, JMJD2A Tudor inh inconclusive
CCO/C(C)=C1\C(=O)Nc2ccccc21	G9a block 50.1µM
CCCCN(C)C(=O)C1CCN(CCCc2ccccc2)CC1	G9a block inconclusive, BAZ2B block 56.2µM, JMJD2A Tudor inh 8.91µM, HP1b chromo inh inconclusive (no result: L3MBTL1 block)
O=C(COC(=O)c1cc([N+](=O)[O-])ccc1NCCO)Nc1cccc(S(=O)(=O)N2CCCC2)c1	G9a block 45µM, JMJD2A Tudor inh inconclusive (no result: Sfp PPTase inh)
COc1ccccc1Nc1nc(NCc2ccco2)c2ccccc2n1	G9a block 50.1µM, BAZ2B block inconclusive
CCN(CC)CCNC(=O)Nc1ccc2c(c1)N(Cc1ccccc1)C(=O)c1ccccc1S2	none (no result: L3MBTL1 block, Sfp PPTase inh)
CCOc1nc(NCc2ccco2)nc(Nc2ccccc2F)n1	none
CCCn1c(-c2ccc(F)cc2)nc2c(NCCCN(CCO)CCO)nc(C)nc21	none (no result: L3MBTL1 block, G9a block, BAZ2B block, JMJD2A Tudor inh, HP1b chromo inh)
COc1ccc2c(c1)Sc1ccccc1N2CCN(C)C	G9a block inconclusive, BAZ2B block 25µM, JMJD2A Tudor inh inconclusive, HP1b chromo inh 32µM
CCOc1ccc(NC(=S)Nc2cccc3cnccc23)cc1	Sfp PPTase inh inconclusive, G9a block inconclusive
Cc1cccc(-n2c(-c3ccncc3)n[nH]c2=S)c1	Sfp PPTase inh 79µM, G9a block 1.3µM, JMJD2A Tudor inh 28µM
O=C(Cn1cc(SCc2ccc(C(F)(F)F)cc2)c2ccccc21)N1CCCCC1	none (no result: L3MBTL1 block, Sfp PPTase inh)
COc1cc(NC(=O)C2=CC(c3ccc(F)cc3)=NS(=O)(=O)N2C)cc(OC)c1OC	none (no result: L3MBTL1 block, Sfp PPTase inh)
Cc1csc(Sc2ccc(C(=O)OCC(=O)Nc3ccc(F)cc3[N+](=O)[O-])cc2[N+](=O)[O-])n1	G9a block 35µM, JMJD2A Tudor inh inconclusive
COc1ccc(C(=O)NCC(c2cccnc2)N2CCN(c3ccccc3OC)CC2)cc1 (centres undefined)	G9a block inconclusive (no result: L3MBTL1 block, Sfp PPTase inh)
Nc1c(Cl)cc(C2=NCCn3c2c2ccccc2[n+]3[O-])cc1Cl	G9a block inconclusive, BAZ2B block inconclusive, JMJD2A Tudor inh 3.55µM (no result: Sfp PPTase inh)
CCOC(=O)c1ccc(NS(=O)(=O)c2ccc3c(c2)n(C)c(=O)n3C)cc1	BAZ2B block 79µM! (no result: L3MBTL1 block)
